According to the supplement of paper PMC12340641:
Counter-ions that a name gives are not always drawn.

Tests used:
[1] = target: IKZF1 (dCK*-IKZF1 fusion in HEK293FT) (UniProt Q13422); test: inhibition of IKZF1 HTRF signal (DMSO = 0%, pomalidomide 10 uM = 100%); higher = lower IKZF1 protein level; conditions: compound concentration: 5 uM, overnight (~20 h)
How it was run: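 After overnight treatment at 37 °C with 5 μM compound in single wells, HEK293FT cells (2000/well, 384-well) stably expressing an IKZF1 fusion were lysed for 30 min at room temperature. A commercial HTRF total-IKZF1 antibody kit was incubated with the lysate overnight, and the time-resolved FRET ratio at 665/620 nm was corrected for background. Data are given as percent inhibition of IKZF1 signal relative, on each plate, to vehicle and a reference degrader, set at 0% and 100% respectively.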

[2] = tested on: HEK293FT dCK*-only; test: relative growth in counter assay (no AraC = 100%, AraC + DMSO = 0%); higher = more growth rescue independent of IKZF1; conditions: compound concentration: 5 uM; AraC concentration: 0.3 uM; overnight pretreatment + 4 days AraC
How it was run: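 Counter assay in HEK293FT cells expressing dCK* alone (300/well, 384-well). Cells received 5 μM compound 2 h after seeding, then after overnight at 37 °C a nucleoside suicide substrate at 0.3 μM plus medium for 4 days. On day 5, Hoechst 33342-stained nuclei were counted by imaging. Relative growth was normalised per plate to wells without suicide substrate (100%) and substrate plus vehicle (0%).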

[3] = tested on: HEK293FT dCK*-IKZF1; test: relative growth recovery (pomalidomide 10 uM = 100%, DMSO = 0%); higher = more growth rescue (IKZF1 fusion degradation); conditions: compound concentration: 5 uM; AraC concentration: 0.3 uM; overnight pretreatment + 4 days AraC
How it was run: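 HEK293FT cells stably expressing a dCK*-IKZF1 fusion (300/well, 384-well) received 5 μM compound 2 h after seeding. After overnight at 37 °C they received a nucleoside suicide substrate at 0.3 μM plus medium for 4 days. On day 5, Hoechst 33342-stained nuclei were counted by whole-well imaging. Growth recovery was normalised per plate to a reference degrader (100%) and vehicle (0%); values are means of duplicates run on different days.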

Sequence of IKZF1 (dCK*-IKZF1 fusion in HEK293FT) (Q13422 whole entry, looked up, the tested form may be a part): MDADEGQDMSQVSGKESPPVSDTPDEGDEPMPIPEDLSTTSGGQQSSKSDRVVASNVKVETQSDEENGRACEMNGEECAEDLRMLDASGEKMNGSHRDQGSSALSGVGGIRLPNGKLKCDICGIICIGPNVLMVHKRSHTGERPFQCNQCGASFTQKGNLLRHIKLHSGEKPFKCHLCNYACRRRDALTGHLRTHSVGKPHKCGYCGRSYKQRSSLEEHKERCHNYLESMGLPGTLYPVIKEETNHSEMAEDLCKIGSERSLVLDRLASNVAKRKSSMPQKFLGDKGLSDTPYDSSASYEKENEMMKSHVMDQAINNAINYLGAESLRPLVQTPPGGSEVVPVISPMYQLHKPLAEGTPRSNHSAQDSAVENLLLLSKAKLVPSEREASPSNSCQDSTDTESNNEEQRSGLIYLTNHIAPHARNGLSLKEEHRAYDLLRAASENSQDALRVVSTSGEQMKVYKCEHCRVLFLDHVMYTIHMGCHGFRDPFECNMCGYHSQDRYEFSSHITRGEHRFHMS

Row | SMILES | inhibition of IKZF1 HTRF signal [1] | relative growth in counter assay [2] | relative growth recovery [3]
1 | C[C@H](NCc1ccc(OCc2ccccc2F)cc1)C(N)=O [priralfinamide] | -24% | -0.94% | -2.81%
2 | NC(=S)N/N=C/c1ncccc1N [Triapine] | -21.7% | -34.8% | -13%
3 | COC(=O)Nc1nc2ccc(C(=O)c3ccccc3)cc2[nH]1 | -12.9% | -32.6% | -10.6%
4 | O=C(Nc1ccc(F)cc1)N1CCc2ccccc2C1c1ccc(C(F)(F)F)cc1 (stereo not given) | -25.5% | 4.9% | -0.27%
5 | C/C(=C\c1csc(C)n1)[C@@H]1C[C@@H]2O[C@]2(C)CCC[C@H](C)[C@H](O)[C@@H](C)C(=O)C(C)(C)[C@@H](O)CC(=O)N1 [Ixabepilone] | -13.2% | -33.8% | -10.8%
6 | CC(C)(C)C1CCc2c(sc(NC(=O)c3ccco3)c2C(=O)O)C1 (stereo not given) | -23.8% | -8.81% | -0.515%
7 | CCCCOc1ccc(-c2cncc(C(=O)NCc3cccnc3N3CCOCC3)c2)cc1Cl | -19.5% | -0.15% | 4.37%
8 | Nc1ncnc2c1ncn2[C@@H]1O[C@H](COP(=O)(O)OP(=O)(O)OP(=O)(O)OP(=O)(O)OC[C@H]2O[C@@H](n3cnc4c(N)ncnc43)C(O)C2O)C(O)C1O (stereo not given in full) [P1,P4-DI(adenosine-5')tetraphosphate ammonium salt] | -38% | 5.12% | 1.01%
9 | O=C(c1cccc(Cl)c1F)N1CCN(Cc2cccc(Nc3nccs3)n2)CC1 | -54.8% | -32.1% | -11.2%
10 | O=C(CSc1nnc2c(n1)[nH]c1ccccc12)Nc1ccc(Cl)cn1 | 4.2% | -5.82% | 1.11%
